Bioassay records as filed in PubChem BioAssay.
TrxR1 inh = blocks rat thioredoxin reductase 1. O89049. recombinant rTrxR1, NADPH fluorescence consumption, selenite substrate. Potency, µM (highest dose often 114 µM), most hits filed as inhibitors. 390,000 tested, 1% active; also: nearly all actives have a fitted effect of over 65% in size
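Rat TrxR1 (90 nM in the dispensed reagent) was pre-reduced with 400 uM NADPH for 5 min at room temperature, then incubated with compound for 15 min. After 400 uM selenite was added, NADPH fluorescence (Ex 340/Em 450 nm) was followed for 8 min.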
TrxR1 substrate = substrates of rat thioredoxin reductase 1; O89049; purified TrxR1 substrate turnover, NADPH consumption readout; Potency, µM (doses to about 114 µM); 390,000 tested, 0.01% active; AID 588456; also: nearly all actives have a fitted effect of over 50% in size
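Rat TrxR1, dispensed at 90 nM, was prereduced with 400 uM NADPH (final) for 5 min at ~22 deg C, then incubated with compound 15 min before 400 uM selenite. A first-read NADPH fluorescence drop versus no-compound background flagged substrates.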
Integrin act MD = activates integrin-mediated alleviation for muscular dystrophy; alpha7betagal myoblasts, beta-gal FDG fluorescence, 48 h; Potency, µM (top dose mostly 38.3 µM), usual class: activators; 350,000 tested, 0.064% active; also: nearly all actives have a fitted effect of over 60% in size
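alpha7betagal+/- myoblasts (passage 13, 250/well) treated 48 h at 37C with compounds at 1:260 dilution of DMSO stock. Lysed, then beta-galactosidase activity read as FDG fluorescence (ex 480/em 540) after 30 min, with pre-read for autofluorescence.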
PI4K2A inh = blocks human PI4K2A kinase activity; activity change, negative = inhibition, % at 76.9 µM; purified PI4K2A, ADP-Glo luminescence, 1 h; active compounds read low; Q9BTU6; 420,000 tested, 0.13% active; AID 1346378; in the data active = activity change below about -50%; inconclusive = mostly about -30% to -49%
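ADP-Glo luminescence measured ADP generated by PI4K2A enzyme (4 ug/mL before mixing) with 1.2 mM PI substrate (pre-mix) and 300 microM ATP (pre-mix). Tris pH7.5 buffer with MgCl2, Triton X-100; 1 h reaction at ambient temperature.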
LDHA inh = LDHA (human) enzyme inhibition; P00338; purified LDHA, NADH/diaphorase-resazurin fluorescence; active compounds read low; activity change, % (values are at about 110 or 230 µM); 480,000 tested, 0.15% active; in the data active = activity change below about -30%; inconclusive = mostly about -25% to -30%
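Remaining NADH was detected by diaphorase (0.133 mg/mL) converting 37 µM resazurin to fluorescent resorufin, read at 0 and 20 minutes. The preceding 5-minute room-temperature reaction used 2 nM LDHA, 0.2 mM sodium pyruvate and 0.06 mM NADH at pH 7.4.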
GALK inh = inhibitors of human galactokinase; Purified GALK, Kinase-Glo residual ATP luminescence; Potency, µM (top dose mostly 57.5 µM), hits mostly inhibitors; 270,000 tested, 0.007% active; AID 1868
Target sequence (P51570 whole entry, looked up): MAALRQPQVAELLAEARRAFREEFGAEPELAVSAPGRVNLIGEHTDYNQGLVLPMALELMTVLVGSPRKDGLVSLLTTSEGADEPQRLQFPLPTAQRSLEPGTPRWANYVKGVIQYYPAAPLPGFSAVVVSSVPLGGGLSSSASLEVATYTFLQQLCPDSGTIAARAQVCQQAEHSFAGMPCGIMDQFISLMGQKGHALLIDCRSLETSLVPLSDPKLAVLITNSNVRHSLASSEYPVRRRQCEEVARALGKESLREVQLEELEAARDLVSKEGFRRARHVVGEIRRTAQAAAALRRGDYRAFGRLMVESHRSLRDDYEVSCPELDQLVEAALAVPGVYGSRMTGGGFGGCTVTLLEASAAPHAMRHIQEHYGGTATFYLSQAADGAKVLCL
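Human GALK (5 nM) with 35 uM ATP and 100 uM galactose in 20 mM HEPES pH 8.0, 5 mM MgCl2, 60 mM NaCl, 1 mM DTT, 0.01% BSA. After 1 h at room temperature, leftover ATP was read by Kinase-Glo Plus luminescence.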
Hits are given with their value; n = inactive; u = inconclusive; x = no result shown; ! = a repeat was not active; [ ] = another dose, or the depositor's remark. An excerpt weighted towards active compounds, which were near 1.1% of everything screened. Unless noted, calls follow the shape of the dose curve; as a rule, active = well fitted curve in the direction sought with a large enough effect; inconclusive = small, poorly fitted or top-dose-only effect, or another doubt; inactive = no such curve, though single readings can be large; an effect the other way counts as inactive or inconclusive.

SMILES	TrxR1 inh	TrxR1 substrate	Integrin act MD	PI4K2A inh	LDHA inh	GALK inh
N#C/C(=C\c1ccccc1)C(=O)Nc1ccc(Br)cc1C(=O)c1ccccc1	x	x	x	x	n	x
C/C1=C\[C@@H](C)C/C=C/[C@H]2[C@@H]3O[C@]3(C)[C@@H](C)[C@H]3[C@H](Cc4c[nH]c5ccccc45)NC(=O)[C@]32C(=O)/C=C/C(=O)[C@@H]1O	u	n	n	n	n	n
O=C1NC(=O)C(=Cc2ccccc2OCCOc2ccc([N+](=O)[O-])cc2)C(=O)N1	u	n	n	n	-81	n
COc1ccc(N2C(=O)/C(=C/c3ccc(N(C)C)o3)C(=O)NC2=S)cc1	u	n	n	n	n	n
CN1CC2(Cc3c1ccc1ccccc31)C(=O)NC(=O)N(CCc1ccccc1)C2=O (configuration not stated)	x	x	x	x	n	x
N#CC(C#N)=NNc1ccc(-n2ccc(C(F)(F)F)n2)cc1	20µM	n	u	n	n	x
COc1ccc(CCN)cc1O	n	n	x	n	n	x
O=C1CCN(C(=O)Cc2ccccc2[N+](=O)[O-])CC1	n	n	n	n	n	n
COc1ccc(CCNCc2ccc(Cl)cc2)cc1	x	x	x	x	n	x
COC(=O)C1=Nc2ccccc2/C1=C\c1c(O)n(-c2ccc(Br)cc2)c(=O)[nH]c1=O	u	n	n	n	-67.1	n
CCOC(=O)Nc1ccc(NCc2ccc(F)cc2)nc1N	10.6µM	n	x	u	n	x
C=CCOc1ccc(CC2C(=O)N(C)C(=O)N(C)C2=O)cc1	n	n	n	n	n	n
COc1ccc(N2C(=O)NC(=O)/C(=C\c3ccc([N+](=O)[O-])s3)C2=O)cc1	25.1µM	n	n	n	n	n
Cc1ccc(-c2n[nH]c(=S)n2-c2ccccc2)cc1	u	n	n	n	n	n
CN1C(=O)C(=Cc2ccccc2OCc2ccc(C(=O)O)cc2)C(=O)N(C)C1=O	u	n	n	n	-34.7	n
COc1ccccc1N1C(=O)NC(=O)/C(=C/c2ccc3c4c(cccc24)CC3)C1=O	8.91µM	n	n	n	n	n
CN1C(=O)C(=Cc2ccccc2OCCOc2ccc([N+](=O)[O-])cc2)C(=O)N(C)C1=O	u	n	n	n	n	n
CCn1nc(/C=C/c2ccccc2)nc2c(=O)n(C)c(=O)nc1-2	u	15.8µM	n	-69.0	n	n
COc1cc(CN2CCN(C(=O)COc3ccccc3)CC2)cc(OC)c1O	x	x	x	x	n	x
CCOc1ccc(CNCCc2c[nH]c3ccccc23)cc1	x	x	x	x	n	x
COC(/C(C)=C/C=C/C(C)=C/c1coc(C)n1)C(C)C1CC(O)C2(C)OC2C=CC(C)C2CC(CC(=O)O2)CC2OC2C(=O)O1 (configuration not stated)	10µM	n	n	n	n	x
CC1=CC2OC3CC4OC(=O)C=CC=CC(=O)OCCC(C)C(O)C(=O)OCC2(CC1O)C4(C)C31CO1 (configuration not stated)	n[11.4 µM]	n[11.4 µM]	u	n	n	x
C[N+](C)(C)CC#CCOC(=O)Nc1cccc(Cl)c1	2.67µM	n	x	n	n	x
N[C@@H](Cc1cc(I)c(O)c(I)c1)C(=O)O	13µM	n	x	n	n	x
O=[N+]([O-])c1ccc2nc(N3CCNCC3)ccc2c1	79.4µM!	n	x	n	n	x
SMILES	TrxR1 inh	TrxR1 substrate	Integrin act MD	PI4K2A inh	LDHA inh	GALK inh
Clc1ccc(-n2nnnc2C2(NC3CCCCC3)CCCCC2)cc1	x	x	x	x	n	x
Cc1nn(C)cc1C1SCC(=O)Nc2c1c(C)nn2-c1ccccc1 (configuration not stated)	x	x	x	x	n	x
N#Cc1c(N)nc2c(c1-c1ccc(OCc3ccccc3F)cc1)c(=O)nc1sccn12	x	x	x	x	n	x
C=CCN1CC[C@]23c4c5ccc(O)c4O[C@@H]2/C(=N/N=C2\CC[C@@]4(O)C6Cc7ccc(O)c8c7[C@@]4(CCN6CC=C)[C@@H]2O8)CC[C@@]3(O)C1C5	20µM	n	x	n	x	x
COc1ccc(N2C(=O)NC(=O)/C(=C/c3ccc([N+](=O)[O-])s3)C2=O)cc1	39.8µM	n	n	u	n	n
CCCc1[nH][nH]c(=O)c1C(c1ccccc1)C(C#N)C#N (configuration not stated)	u	n	n	n	n	n
C=CCN1C(=O)/C(=C/c2cccs2)C(=O)NC1=S	10µM	n	n	n	u	n
CC1=CC2/C=C(\C)CCC(O)C(O)/C=C/C(=O)C23C(=O)NC(CC(C)C)C3C1C (configuration not stated)	16µM	n	n	n	n	n
CN1C(=O)C(=Cc2ccccc2OCc2ccccc2Cl)C(=O)N(C)C1=O	u	n	n	n	-45.0	n
CCN(CC)c1ccc(CC2C(=O)N(C)C(=O)N(C)C2=O)cc1	32µM	n	n	n	n	n
Cc1ccc(/C=C2\C(=O)NC(=S)N(c3ccc(F)cc3)C2=O)o1	u	n	n	n	n	n
COc1ccccc1/C=C1\C(=O)NC(=S)N(c2ccccc2)C1=O	u	n	n	n	n	x
NC(=O)CI	n	n	x	-54.3	x	x
COc1ccc(N2C(=O)/C(=C/C=C/c3ccccc3[N+](=O)[O-])C(=O)NC2=S)cc1	u	n	n	n	n	n
COc1ccc2c(c1)c(C(=O)OC(C)C(=O)NC(C)(C)C)c(C)n2C1CC1 (configuration not stated)	x	x	x	x	n	x
Cc1ccnc(-n2c(C)cc(C=C3C(=O)N(C)C(=S)N(C)C3=O)c2C)c1	17.8µM	n	n	n	n	n
Cc1cc(C)cc(N2C(=O)NC(=O)/C(=C\c3cccn3-c3ccc(Cl)cc3)C2=O)c1	u	n	n	-50	n	n
Cc1cccc2[nH]cc(C3=CCN(C(C)C(=O)NC4CC4)CC3)c12 (configuration not stated)	x	x	x	x	n	x
ClCCN1CCOCC1	x	x	x	x	n	x
CN1CCC(=O)C2CCCCC21 (configuration not stated)	x	x	x	x	n	x
O=c1[nH]cc(N(CCCl)CCCl)c(=O)[nH]1	x	x	x	-67.3	x	x
Cn1c(O)c(C(c2ccncc2)c2c(O)n(C)c(=S)n(C)c2=O)c(=O)n(C)c1=S	7.9µM	n	n	n	n	n
COc1ccc2c3c1OC1C(O)C=CC4C(C2)[N+](C)(C)CCC341 (configuration not stated)	n	n	n	n	-72.2	n
CCOc1ccc(-n2c(-c3cccs3)nc3ccccc3c2=O)cc1	n	n	n	n	n	n
CC(Nc1ccc([N+](=O)[O-])c2cnccc12)c1ccc(F)cc1 (configuration not stated)	x	x	x	x	n	x
CC1C(c2ccc(F)cc2)=[N+]([O-])C(C)(C(=O)c2ccccc2)N1O (configuration not stated)	x	x	x	x	n	x
CCOC(=O)c1c(-n2c(C)cc(/C=C3/C(=O)NC(=O)N(CC)C3=O)c2C)sc2c1CCCC2	n	n	n	n	n	x
